Experimental data: PubChem BioAssay (NCI)
About 83,000 compounds went through this panel and 20% of them were active in at least one assay; those are over-represented in the sample as a whole.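 Results are percent growth after 48 hours of single-concentration exposure. 100 means growth as in untreated cells, lower positive values show inhibition; negative values down to -100 show cell death.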 Values without a mark were called inactive. Active and inactive are the calls of the source. Rule for the calls: active = growth percent below 10; inactive = the rest.

test system: IGROV1 ovarian; experiment: NCI-60 one-dose screen, 48 h (100 = growth as untreated, 0 = no growth, -100 = all killed); conditions: 10 µM unless noted

Structure (SMILES) | growth
O=S(=O)(NCCNc1nccc(-c2c(-c3ccc(F)c(O)c3)nc3occn23)n1)c1ccccc1 | 43.9%
Cc1ccc2[nH]c(=O)cc(-n3nncc3COc3ccc(C=O)cc3)c2c1 | 106%
Brc1ccc(C2CC(c3cccc(Nc4ccncc4)c3)=NN2c2ccccc2)cc1 (stereo unspecified) | 58.3%
COc1cc(NCC(O)CN(CC(C)C)C2CCCC2)c2ncccc2c1 (stereo unspecified) | 88.8%
CC(=O)OCCCCCNc1ccccc1 | 118%
CN1CCN(CC#CCNC(=O)[C@]23CCC(C)(C)C[C@H]2C2=CC[C@@H]4[C@@]5(C)Cc6c([nH]c7ccccc67)C(C)(C)[C@@H]5CC[C@@]4(C)[C@]2(C)CC3)CC1 | 81.3%
COc1c(Cl)cc(Cl)c2ccc(C=C3C(=O)N(C)C(=O)N(C)C3=O)nc12 | 114%
Nc1c(C(=O)Nc2ccc(Cl)cc2)cc(-c2nc3ccccc3s2)c(=O)n1NS(=O)(=O)c1ccc(Cl)cc1 | 97.4%
COc1ccc(C(=O)c2cc3c(N)c(C(=O)Nc4cccc(Br)c4C)sc3nc2C)cc1 | 24.3%
CCN(CC)S(=O)(=O)c1cccc([N+](=O)[O-])c1 | 107%
CCc1c(Nc2ccc(C)cc2)nc(N)[nH]c1=O | 102%
CN1CCN(c2cc(F)c(NC3=C(Cl)C(=O)c4ncccc4C3=O)c(F)c2)CC1 | -90.4% (active)
Cn1c(COC(=O)NCCn2ccnc2)nc2c(N3CCOCC3)nc(-c3ccccc3)nc21 | -96% (active)
COc1cc(CNC(=O)CCCCC[P+](c2ccccc2)(c2ccccc2)c2ccccc2)c(OC)c2c1OCO2 | 41.8%
CC(=O)OCC(=O)[C@@]1(O)CC[C@H]2[C@@H]3CC(=C(Br)Br)C4=CC(=O)CC[C@]4(C)[C@H]3C(=O)C[C@@]21C | 96%
O=C1CCCCCCCCC(O)C(O)CCCC(c2cccs2)O1 (stereo unspecified) | 97.8%
COC(=O)C1=C(C(=O)ONCCN(C)C)C2C=CC1(C(Cc1ccccc1)Nc1ccc(F)cc1)O2 (stereo unspecified) | 92.4%
CS(=O)(=O)c1ccc(-c2cc3c(oc2=O)-c2ccccc2OC3O)cc1 (stereo unspecified) | 102%
Clc1ccc(C2CC(c3cccc(Nc4ccncc4)c3)=NN2c2ccc(Cl)cc2)cc1 (stereo unspecified) | 7.44% (active)

Structure (SMILES) | growth
CCN(CC)CCCCCCNc1cc(OC)cc2cccnc12 | 88.8%
Clc1cc(Cl)cc(N2N=C(c3cccc(Nc4ccncc4)c3)CC2c2ccc3c(c2)OCO3)c1 (stereo unspecified) | 2.89% (active)
CC(=O)N1N=C(c2cccc(Nc3ccncc3)c2)CC1c1ccc2c(c1)OCO2 (stereo unspecified) | 91.9%
COc1cc(/C=C/C(=O)c2c(C)oc3nc[nH]c(=O)c23)ccc1O | 100%
Cc1ccc(C2C3CC4CCCCC4N3[C@@]3(C(=O)Nc4cc(Cl)ccc43)C2C(=O)c2nc3ccccc3[nH]2)cc1 (stereo partly specified) | 26.4%
CCCCCOc1ccc(/C=N/Nc2cc(C)nc3ccc(Br)cc23)cc1 | -11.7% (active)
C=C1C(=O)O[C@H]2[C@H]1CC/C(COC(=O)/C=C/c1c[nH]c3ccccc13)=C\CC[C@@]1(C)O[C@@H]21 | -69.7% (active)
CCCCCN1C=C/C(=C\C(=O)N(C)c2ccc(Br)cc2)c2ccccc21 | 96.3%
COc1cc2nc(-c3ccc(C(F)(F)F)cc3)cc(OCCN3CCC(O)CC3)c2cc1OC | 42.1%
COc1cccc(-c2nc3occn3c2-c2ccnc(NCCCNS(=O)(=O)c3cccc(F)c3)n2)c1 | 89%
COc1ccc(C(=O)c2cc3c(N)c(C(=O)Nc4cccc5ccccc45)sc3nc2C)cc1 | 23.8%
CCCCCCCCCCN=C(N)N=C(N)N | 12.1%
CN1CCN(Cc2ccc(NC(=O)c3cncc(C#Cc4cnccc4C(F)(F)F)c3)cc2C(F)(F)F)CC1 | 58.3%
C=C(C)[C@@H]1CC[C@]2(CO)CC[C@]3(C)[C@H](CC[C@@H]4[C@@]5(C)CCCNC(C)(C)[C@@H]5CC[C@]43C)[C@@H]12 | 36.3%
O=S(=O)(NCCNc1nccc(-c2c(-c3cccc(F)c3)nc3occn23)n1)c1cccc2ccccc12 | 35.4%
CC(=O)N1c2ccccc2NC2=C(C(=O)N(C)C2(C)C)C1C (stereo unspecified) | 39.6%
O=C(Nc1ccc(F)cc1)c1c(NC(=O)C(F)(F)F)sc2c1CCCCC2 | 18.1%
O=C1Nc2c(ccc(Cl)c2Cl)/C1=C/c1ccc([N+](=O)[O-])cc1 | 98.6%
COc1ccc(-c2nc(N/N=C/c3ccco3)nc(N3CCOCC3)c2C#N)cc1 | 37.3%

test system: OVCAR-3 ovarian; experiment: as above; conditions: 10 µM unless noted

Structure (SMILES) | growth
O=S(=O)(NCCNc1nccc(-c2c(-c3ccc(F)c(O)c3)nc3occn23)n1)c1ccccc1 | 77.1%
Cc1ccc2[nH]c(=O)cc(-n3nncc3COc3ccc(C=O)cc3)c2c1 | 102%
Brc1ccc(C2CC(c3cccc(Nc4ccncc4)c3)=NN2c2ccccc2)cc1 (stereo unspecified) | 80%
COc1cc(NCC(O)CN(CC(C)C)C2CCCC2)c2ncccc2c1 (stereo unspecified) | 63.7%
CC(=O)OCCCCCNc1ccccc1 | 105%
CN1CCN(CC#CCNC(=O)[C@]23CCC(C)(C)C[C@H]2C2=CC[C@@H]4[C@@]5(C)Cc6c([nH]c7ccccc67)C(C)(C)[C@@H]5CC[C@@]4(C)[C@]2(C)CC3)CC1 | 72.2%
COc1c(Cl)cc(Cl)c2ccc(C=C3C(=O)N(C)C(=O)N(C)C3=O)nc12 | 104%
Nc1c(C(=O)Nc2ccc(Cl)cc2)cc(-c2nc3ccccc3s2)c(=O)n1NS(=O)(=O)c1ccc(Cl)cc1 | 105%
COc1ccc(C(=O)c2cc3c(N)c(C(=O)Nc4cccc(Br)c4C)sc3nc2C)cc1 | -20.1% (active)
CCN(CC)S(=O)(=O)c1cccc([N+](=O)[O-])c1 | 108%
CCc1c(Nc2ccc(C)cc2)nc(N)[nH]c1=O | 119%
CN1CCN(c2cc(F)c(NC3=C(Cl)C(=O)c4ncccc4C3=O)c(F)c2)CC1 | -98.2% (active)
Cn1c(COC(=O)NCCn2ccnc2)nc2c(N3CCOCC3)nc(-c3ccccc3)nc21 | -89.7% (active)
COc1cc(CNC(=O)CCCCC[P+](c2ccccc2)(c2ccccc2)c2ccccc2)c(OC)c2c1OCO2 | 44.5%
CC(=O)OCC(=O)[C@@]1(O)CC[C@H]2[C@@H]3CC(=C(Br)Br)C4=CC(=O)CC[C@]4(C)[C@H]3C(=O)C[C@@]21C | 98.6%
O=C1CCCCCCCCC(O)C(O)CCCC(c2cccs2)O1 (stereo unspecified) | 102%
COC(=O)C1=C(C(=O)ONCCN(C)C)C2C=CC1(C(Cc1ccccc1)Nc1ccc(F)cc1)O2 (stereo unspecified) | 39.9%
CS(=O)(=O)c1ccc(-c2cc3c(oc2=O)-c2ccccc2OC3O)cc1 (stereo unspecified) | 88.2%
Clc1ccc(C2CC(c3cccc(Nc4ccncc4)c3)=NN2c2ccc(Cl)cc2)cc1 (stereo unspecified) | 31%

Structure (SMILES) | growth
CCN(CC)CCCCCCNc1cc(OC)cc2cccnc12 | -44.2% (active)
Clc1cc(Cl)cc(N2N=C(c3cccc(Nc4ccncc4)c3)CC2c2ccc3c(c2)OCO3)c1 (stereo unspecified) | 52.3%
CC(=O)N1N=C(c2cccc(Nc3ccncc3)c2)CC1c1ccc2c(c1)OCO2 (stereo unspecified) | 96%
COc1cc(/C=C/C(=O)c2c(C)oc3nc[nH]c(=O)c23)ccc1O | 108%
Cc1ccc(C2C3CC4CCCCC4N3[C@@]3(C(=O)Nc4cc(Cl)ccc43)C2C(=O)c2nc3ccccc3[nH]2)cc1 (stereo partly specified) | 33.4%
CCCCCOc1ccc(/C=N/Nc2cc(C)nc3ccc(Br)cc23)cc1 | -83.2% (active)
C=C1C(=O)O[C@H]2[C@H]1CC/C(COC(=O)/C=C/c1c[nH]c3ccccc13)=C\CC[C@@]1(C)O[C@@H]21 | -91.5% (active)
CCCCCN1C=C/C(=C\C(=O)N(C)c2ccc(Br)cc2)c2ccccc21 | 98.8%
COc1cc2nc(-c3ccc(C(F)(F)F)cc3)cc(OCCN3CCC(O)CC3)c2cc1OC | 93.8%
COc1cccc(-c2nc3occn3c2-c2ccnc(NCCCNS(=O)(=O)c3cccc(F)c3)n2)c1 | 88.1%
COc1ccc(C(=O)c2cc3c(N)c(C(=O)Nc4cccc5ccccc45)sc3nc2C)cc1 | -7.2% (active)
CCCCCCCCCCN=C(N)N=C(N)N | 41.9%
CN1CCN(Cc2ccc(NC(=O)c3cncc(C#Cc4cnccc4C(F)(F)F)c3)cc2C(F)(F)F)CC1 | 105%
C=C(C)[C@@H]1CC[C@]2(CO)CC[C@]3(C)[C@H](CC[C@@H]4[C@@]5(C)CCCNC(C)(C)[C@@H]5CC[C@]43C)[C@@H]12 | 44.4%
O=S(=O)(NCCNc1nccc(-c2c(-c3cccc(F)c3)nc3occn23)n1)c1cccc2ccccc12 | 71.7%
CC(=O)N1c2ccccc2NC2=C(C(=O)N(C)C2(C)C)C1C (stereo unspecified) | 18.1%
O=C(Nc1ccc(F)cc1)c1c(NC(=O)C(F)(F)F)sc2c1CCCCC2 | 4.39% (active)
O=C1Nc2c(ccc(Cl)c2Cl)/C1=C/c1ccc([N+](=O)[O-])cc1 | 108%
COc1ccc(-c2nc(N/N=C/c3ccco3)nc(N3CCOCC3)c2C#N)cc1 | 70.2%
